PubChem BioAssay AID1851 (National Center for Advancing Translational Sciences (NCATS), 2009)
In all, about 16,000 compounds went through this assay and about 5,100 (32%) were called active. Not shown: some 25% with an inconclusive outcome. Calls follow the shape of the dose curve; as a rule, active = well fitted curve in the direction sought with a large enough effect; inconclusive = small, poorly fitted or top-dose-only effect, or effect the other way; inactive = no such curve, though single readings can be large or run the other way. The list shows a part of the results.
% is scaled to controls: 0 for no effect and ±100 for the full control effect.

What follows are compounds tested against Cytochrome P450 3A4 (Homo sapiens) (UniProt P08684) (assay: Cytochrome panel assay with activity outcomes). Conditions: recombinant CYP, pro-luciferin dealkylation, luminescence, p450-cyp3a4; series mostly up to 57.1 µM.
Cytochrome P450 3A4 (Homo sapiens), sequence (P08684 whole entry, looked up): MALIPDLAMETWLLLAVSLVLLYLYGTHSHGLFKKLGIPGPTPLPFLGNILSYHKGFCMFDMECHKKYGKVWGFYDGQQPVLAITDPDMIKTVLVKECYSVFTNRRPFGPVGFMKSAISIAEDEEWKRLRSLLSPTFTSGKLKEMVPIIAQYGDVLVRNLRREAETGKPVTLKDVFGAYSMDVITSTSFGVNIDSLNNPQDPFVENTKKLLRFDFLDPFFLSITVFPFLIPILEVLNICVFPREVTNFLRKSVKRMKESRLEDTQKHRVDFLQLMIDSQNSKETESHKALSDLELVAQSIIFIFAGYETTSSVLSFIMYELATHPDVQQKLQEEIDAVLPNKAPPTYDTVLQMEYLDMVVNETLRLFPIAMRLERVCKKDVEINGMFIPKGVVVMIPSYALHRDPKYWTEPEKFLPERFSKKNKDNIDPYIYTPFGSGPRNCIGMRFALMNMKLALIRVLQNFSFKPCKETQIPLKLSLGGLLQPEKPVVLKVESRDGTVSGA
Cc1ccnc(NS(=O)(=O)c2ccc(N=[N+]=[N-])cc2)n1 was tested, and the activity, negative = inhibition was 1.05% [at 11.4 µM] (inactive). With O=C(OCc1ccccc1)/C(=C/c1ccc(Cl)cc1)NC(=O)c1ccccc1Cl the AC50 was 0.178 µM (active). With CCCC[C@@H]1C[C@H]1C(NC(=O)c1ccc(C(F)(F)F)cc1)c1ccc(C(=O)OC)cc1 (stereo not given in full) the AC50 was 5.01 µM (active). In the case of N#Cc1cc(-c2ccc(Cl)cc2)cnc1Sc1ccccc1, the AC50 was “inactive”. For CN1CC(c2ccccc2)C2(COc3ccccc3C2=O)C12C(=O)Nc1ccccc12 (stereo not given), the AC50 was 3.98 µM (active). O=C(NNC(=O)c1ccccc1O)c1ccc(Cl)cc1 was tested, and the AC50 was “inactive”. In the case of CCN(CC)C(=O)COc1ccc(S(=O)(=O)N2CCOCC2)cc1, the activity, negative = inhibition was -4.69% [at 11.4 µM] (inactive). In the case of COc1ccc(S(=O)(=O)N(CC(=O)N2CCCC2)Cc2ccccc2)cc1, the AC50 was 4.47 µM (active). In the case of Clc1ccccc1-c1nc(N2CCNCC2)c2ccccc2n1, the AC50 was 25.1 µM (active). CCN(CC)c1ccc(N2C(=O)/C(=C/c3cccnc3)SC2=S)cc1 was tested, and the AC50 was 5.62 µM (active). With CCOC(=O)c1c2ccc(OCC(=O)N/N=C/c3ccc(Cl)cc3)cc2n2ccccc12 the activity, negative = inhibition was -26.7% [at 2.29 µM] (inactive). CN1CCc2cc(NC(=O)Nc3cccnc3)ccc21 was tested, and the AC50 was 12.6 µM (active). In the case of O=C(O)c1nc(-c2ccccc2)[nH]c1C(=O)O, the activity, negative = inhibition was -3.83% [at 11.4 µM] (inactive). In the case of COCCn1nc2cc(C(=O)NCc3cc(C(F)(F)F)cc(C(F)(F)F)c3)ccc2c1OC, the activity, negative = inhibition was 10.6% [at 2.29 µM] (inactive). For COc1cccc(-c2nc(NCc3cnc(C)cn3)c3ccccc3n2)c1, the AC50 was 2.51 µM (active). In the case of COc1ccc(/C(O)=C2/C(=O)C(=O)N(CCN3CCOCC3)C2c2ccc(C)cc2)cc1 (stereo not given), the AC50 was “inactive”. In the case of CCC(C)C(NC(=O)OCc1ccccc1)C(=O)OCN1C(=O)c2ccccc2C1=O (stereo not given), the AC50 was 7.08 µM (active). In the case of CCOC(=O)N1CCN(C(=O)c2ccc(OC)c(OC)c2)CC1, the AC50 was “inactive”. In the case of C#CCCCO/N=C1/C[C@@H](O)[C@@H](O)[C@@H]2[C@@H]3C(=O)N(C4CCCCC4)C(=O)[C@H]3CC[C@@H]12, the AC50 was 3.16 µM (active). For COCCn1c(=O)c(C)nc2cnc(N3CCN(C)CC3)nc21, the AC50 was “inactive”. CC1(C)C2([N+](=O)[O-])CN3CC1([N+](=O)[O-])CN(C2)C31CCCC1 was tested, and the AC50 was “inactive”. For O=C(c1csnn1)N1CCC2(CC1)CN(c1ccccc1)C2, the AC50 was “inactive”. CC(C)NC(=O)N1CC[C@@]2(CCCN(C(=O)c3cccn3C)C2)C1 was tested, and the AC50 was “inactive”. With COC(=O)N1CCC[C@@]2(CCN(C(=O)Nc3cccc(C#N)c3)C2)C1 the AC50 was “inactive”. For Cc1ccc(C)c(S(=O)(=O)NCc2ccc(C(=O)N3CCC(Cc4ccccc4)CC3)cc2)c1, the AC50 was 2.24 µM (active). With COc1ccc(/C=N/n2c(C)nnc2C)c(OC)c1 the AC50 was “inactive”. In the case of C/C(CCC(=O)OC[C@@H]1O[C@H](C#Cc2ccccc2)C=C[C@@H]1Oc1ccc(C)cc1)=N/OC[C@@H](O)[C@H]1O[C@H]2OC(C)(C)O[C@H]2[C@@H]1O, the AC50 was 3.98 µM (active). With CCOC(=O)Nc1ccc(C)cc1NC(=O)OCC the activity, negative = inhibition was 4.11% [at 2.29 µM] (inactive). In the case of O=C(Nc1ccc2oc(=O)c(C(=O)O)cc2c1)Oc1ccccc1, the activity, negative = inhibition was -5.24% [at 11.4 µM] (inactive). For O=C(Nc1nccs1)C1Cc2ccccc2CN1S(=O)(=O)c1ccc(F)cc1 (stereo not given), the AC50 was 3.16 µM (active). In the case of CC(C)(C)c1ccc(O)c(CN(Cc2c(O)ccc3ccccc23)C2CCCCC2)c1, the activity, negative = inhibition was -11.1% [at 11.4 µM] (inactive). COc1ccccc1CNc1ncncc1-c1cccc(NS(C)(=O)=O)c1 was tested, and the AC50 was 0.251 µM (active). For COC(=O)c1cc(OC)c(OC)cc1NC(=S)N1CCCCC1, the AC50 was 3.98 µM (active). In the case of CCCCN(CC)C(=O)Cc1ccccc1OC, the AC50 was 15.8 µM (active). With CC1CCN(CCCCOc2ccccc2[N+](=O)[O-])CC1 the activity, negative = inhibition was -4.5% [at 2.29 µM] (inactive). For O=C(Cn1cnc([N+](=O)[O-])n1)N/N=C/c1ccccc1O, the AC50 was “inactive”. For CC(=O)OC[C@@H]1O[C@H](CCO/N=C(\C)CCC(=O)OC[C@@H]2O[C@H](C#Cc3ccccc3)C=C[C@@H]2Oc2ccc(C)cc2)C=C[C@@H]1OC(C)=O, the AC50 was 3.16 µM (active). For N[C@@H](Cc1ncccn1)C(=O)O, the activity, negative = inhibition was 6.81% [at 11.4 µM] (inactive). In the case of CC1=C(C(N)=O)C(c2ccccc2)n2nc(-c3ccncc3)nc2N1 (stereo not given), the AC50 was 11.2 µM (active). Cc1cc(C)nc(NC(=O)/C=C/c2ccc(Cl)cc2Cl)c1 was tested, and the activity, negative = inhibition was 4.58% [at 2.29 µM] (inactive). N#CC1=C(SCC(N)=O)NC2=C(C(=O)c3ccccc32)C1c1ccc(Cl)cc1 (stereo not given) was tested, and the AC50 was 10 µM (active). In the case of O=C(O)[C@@H]1CS[C@@]2(CCCN(Cc3ccccc3)C2)N1, the activity, negative = inhibition was 0.282% [at 11.4 µM] (inactive). For O=C1COC(c2ccccc2O)=NN1CCCN1CCCC1, the activity, negative = inhibition was -10.8% [at 11.4 µM] (inactive). With Cn1c(CN2CCCCC2)nc2cc(NC(=O)c3ccc(Cl)cc3)ccc21 the AC50 was 15.8 µM (active). In the case of N#Cc1cccc(NC(=O)N2CC[C@@]3(CCCN(C(=O)c4cccc(F)c4)C3)C2)c1, the AC50 was 10 µM (active). In the case of O=C1Nc2ccccc2Nc2ncccc21, the AC50 was “inactive”. With CCOC(=O)c1sc2c(c1C)c(=O)c(C(=O)OCC)cn2CC the AC50 was “inactive”. COc1ccccc1-c1cc(NCc2cnc(C)cn2)ncn1 was tested, and the AC50 was “inactive”. With O=c1c(-c2ccccc2)nc2cncnc2n1C1CC1 the AC50 was “inactive”. For CCCn1nnnc1-c1cccc(Cl)c1, the AC50 was “inactive”. With CC(=O)N1CCC2(CCCN(Cc3ccccc3)C2)CC1 the AC50 was “inactive”. For CCOC(=O)C[C@@H](C(=O)OCC)[C@@H]1CCCCC1=O, the activity, negative = inhibition was -10.4% [at 11.4 µM] (inactive). For CCCc1nnc(NC(=O)c2cccs2)s1, the AC50 was “inactive”. Cc1ccc2nc(NC(=O)CSc3nc4c(c(=O)n3C)SC(C)C4)sc2c1 (stereo not given) was tested, and the AC50 was “inactive”. In the case of Nc1cccc2cc(S(=O)(=O)Nc3ccc(C(=O)O)cc3)ccc12, the activity, negative = inhibition was -7.54% [at 11.4 µM] (inactive). With CO[C@@H]1COC(=O)CC=C[C@@H](C)[C@@H]2C=C[C@H](O)[C@@H](COC(=O)[C@H](C)NC(=O)CC=C[C@H]1C)O2 the activity, negative = inhibition was -23.2% [at 11.4 µM] (inactive). In the case of O=C(NCC1CCCO1)/C(=C\c1ccco1)NC(=O)c1ccccc1 (stereo not given), the AC50 was “inactive”. O=C(CCc1ccc(O)cc1)c1c(O)cc(O)cc1O was tested, and the AC50 was 10 µM (active). With CCn1c(SCC(=O)Nc2sc3c(c2C#N)CCC(C(C)(C)C)C3)nnc1-c1ccco1 (stereo not given) the AC50 was “inactive”. For CCC1(c2ccccc2)C(=O)NCNC1=O, the AC50 was “inactive”. For COC(=O)[C@@]1(Cc2ccc(F)cc2)[C@H]2c3cc(C(=O)N4CCCC4)n(CCc4ccc(O)c(O)c4)c3C[C@H]2CN1C(=O)c1ccccc1, the AC50 was 2.51 µM (active). Cc1cc(NC(=O)NC(=O)c2ccc(F)cc2F)n[nH]1 was tested, and the AC50 was “inactive”. In the case of COc1ccc(NC(=O)N2CCC3(CC2)CCN(S(C)(=O)=O)CC3)cc1, the AC50 was “inactive”. CCOC(=O)c1[nH]c2ccc(Cl)cc2c1-c1ccccc1 was tested, and the AC50 was “inactive”. COc1ccc(C(=O)N2CCC3(CCN(Cc4ccccc4OC)CC3)CC2)cc1 was tested, and the AC50 was “inactive”. For O=C(Nc1nc(-c2ccccc2)cs1)c1cccc([N+](=O)[O-])c1, the AC50 was 10 µM (active). With CCOC(=O)NC(NC(=O)OCC)C(=O)c1ccc(F)cc1 the AC50 was “inactive”. In the case of COC(=O)CSc1nc(C)cc(C(F)(F)F)c1C#N, the activity, negative = inhibition was -14.9% [at 2.29 µM] (inactive). COC(=O)[C@@]1(Cc2ccc(F)cc2)[C@H]2c3cc(C(=O)N4CCCC4)n(CCc4ccc(OC)c(Br)c4)c3C[C@H]2CN1C(=O)c1ccccc1 was tested, and the AC50 was 2.51 µM (active). With Cc1c(/N=C/c2ccco2)n(Cc2ccccc2)c2ccccc12 the AC50 was 7.08 µM (active). In the case of CCCCCc1nnc(NC(=O)C(=O)OCC)s1, the activity, negative = inhibition was 1.6% [at 2.29 µM] (inactive). With CC#CCOC(=O)c1c(C)nc2sc3c(c2c1N)CC[C@@H](O)C3 the AC50 was 3.16 µM (active). CCCCCCCCCCCCCCCC(=O)NC[C@@H](COP(=O)([O-])OCC[N+](C)(C)C)OCC was tested, and the AC50 was 25.1 µM (active). For COc1ccc(CCN2CC34C=CC(O3)C(C(=O)NCc3ccccc3)C4C2=O)cc1OC (stereo not given), the AC50 was 2.82 µM (active). For CN(C)c1ncc2ncc(=O)n(CCc3ccccc3)c2n1, the AC50 was “inactive”. In the case of CCC(=O)Nc1cccc(C(=O)/C=C/c2ccccc2)c1, the activity, negative = inhibition was -23.2% [at 11.4 µM] (inactive). COc1cccc(C(C(=O)Nc2ccc(F)cc2)N(C(=O)Cn2nnc3ccccc32)C2CC2)c1 (stereo not given) was tested, and the AC50 was 2.82 µM (active). With CS(=O)(=O)Nc1cccc(-c2nc(NCc3ccccc3)c3ccccc3n2)c1 the AC50 was 3.16 µM (active). For CCCCCC/C(C)=C1/SC(=S)NC1=O, the activity, negative = inhibition was -11.2% [at 2.29 µM] (inactive). In the case of Cc1cc(C)n(-c2nc3ccccc3c(=O)n2OCc2ccc(Cl)cc2)n1, the AC50 was 14.1 µM (active). In the case of NC(=O)C1CCN(C(=O)CN2C(=O)c3ccccc3S2(=O)=O)CC1, the AC50 was “inactive”. Cc1cc(C(F)(F)F)n2nc(-c3cnn(C)c3C(F)(F)F)c(Cl)c2n1 was tested, and the AC50 was “inactive”. Cc1ccc2c(c1)/C(=N/OC(=O)c1ccc(F)cc1)CCS2 was tested, and the AC50 was “inactive”. With C/C(=N\OC(=O)c1ccc(F)cc1)c1nccs1 the AC50 was “inactive”. O=C(C[C@@H]1C=Cc2ccccc2N1C(=O)c1ccccc1)c1ccccc1 was tested, and the AC50 was 3.98 µM (active). In the case of COc1cccc(Nc2ncc3nc(C)c(=O)n(C4CC4)c3n2)c1, the AC50 was 6.31 µM (active). With NS(=O)(=O)c1cc2c(cc1Cl)N[C@@H](CC1CCCC1)NS2(=O)=O the activity, negative = inhibition was -28% [at 25.6 µM] (inactive). For COc1ccc(OC)c2[nH]c(=O)c(CCNC(=O)COc3ccccc3)cc12, the AC50 was 10 µM (active). In the case of Cc1ccc(CNC(=O)C2CC(c3ccccc3[N+](=O)[O-])=NO2)o1 (stereo not given), the AC50 was “inactive”. With CN(C)[C@H]1C(=O)C(C(=O)NCN2CCCC2)=C(O)[C@]2(O)C(=O)C3=C(O)c4c(O)cccc4[C@@](C)(O)[C@H]3C[C@@H]12 the AC50 was “inactive”.
